ALDH1A1 block – blocks purified human ALDH1A1 activity. AID 1030. Potency, µM (highest dose often 75.3 µM), inactives show top-dose activity, negative = inhibition, actives largely listed as inhibitors. Purified ALDH1A1, NADH fluorescence, propionaldehyde substrate. P00352. 7.3% of 220,000 active;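 also: potency is read from the fitted curve at half-maximal effect; plate controls were no enzyme wells and a reference inhibitor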
Target sequence (P00352 whole entry, looked up): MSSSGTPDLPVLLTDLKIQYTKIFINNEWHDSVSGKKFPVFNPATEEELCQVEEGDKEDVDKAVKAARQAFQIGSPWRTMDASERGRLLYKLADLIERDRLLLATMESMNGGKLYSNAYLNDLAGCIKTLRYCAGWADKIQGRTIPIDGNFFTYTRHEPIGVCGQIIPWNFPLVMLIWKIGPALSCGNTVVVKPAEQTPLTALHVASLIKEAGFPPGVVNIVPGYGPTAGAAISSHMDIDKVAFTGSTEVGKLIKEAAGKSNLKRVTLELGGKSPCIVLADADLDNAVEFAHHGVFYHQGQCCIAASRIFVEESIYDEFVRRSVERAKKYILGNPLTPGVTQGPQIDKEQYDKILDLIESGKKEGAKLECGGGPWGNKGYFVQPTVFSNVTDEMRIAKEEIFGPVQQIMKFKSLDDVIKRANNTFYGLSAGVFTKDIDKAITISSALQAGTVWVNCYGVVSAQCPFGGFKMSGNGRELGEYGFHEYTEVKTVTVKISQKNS
PNC assembly inh – blocks assembly of the perinucleolar compartment; PC3M PTB-GFP, PNC prevalence imaging, 16 h; hits give low values; activity change (PNC), negative = inhibition, % at 10 µM; 3.1% of 140,000 active;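 active = readout at or below -70, meaning at least 70% loss of cells showing the perinucleolar compartment, a nuclear body marking cancer cells; inconclusive = readout between -30 and a set limit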;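 also: plate controls were DMSO wells for no effect and camptothecin positive control wells for full effect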
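Read-out is percentage of cells bearing a perinucleolar compartment, from automated 20x imaging of fixed, Hoechst-stained PC3M PTB-GFP cells. Cells were seeded 4 h, then exposed 16 h to compound (23 nl of library stock) in duplicate plates.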
HPGD block – HPGD (human) dehydrogenase inhibition | purified HPGD, NADH fluorescence kinetic, PGE2 substrate | Potency, µM, for inactives: top-dose activity change, negative = inhibition, hits mostly inhibitors | 4.3% of 150,000 active | AID 894; also: potency is read from the fitted curve at half-maximal effect
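20 nM HPGD preincubated 15 min at room temperature with compound in 50 mM Tris-HCl pH 8, 0.01% Tween 20. Started with 1 mM NAD+ and 30 uM prostaglandin E2; NADH fluorescence (360/450 nm) read 5 times over 30-s intervals, last minus first.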
* = called active by the depositor; ? = inconclusive; . = no result shown; [ ] = dose if it differs, or a comment. Rows were chosen to be rich in hits. Some 11% of all compounds tested hit in one or more screens of this group. Unless noted, calls follow the shape of the dose curve; as a rule, active = well fitted inhibition curve with a large enough effect (not every such curve was filed as active); inconclusive = small, poorly fitted or top-dose-only effect, or another doubt; inactive = no such curve, though single readings can be large or run the other way. Unless noted, % is scaled to controls: 0 for no effect and ±100 for the full control effect.

SMILES	ALDH1A1 block	PNC assembly inh	HPGD block
Cc1ccc(S(=O)(=O)N2C(=O)C(C)SC2=Nc2ccccc2)cc1 (stereo unspecified)	?	?	-4.7%
O=C(N/N=C/c1ccncc1)c1ccccc1	8.2%	24.3	-1.7%
CC(C)NC(=O)CSc1nnc(C2CC2)n1-c1ccccc1	0.5%	13.6	2.4%
CCOC(=O)N1CCC(NC(=O)C2CCN(C(=O)N3CC(C)Oc4ccc(C)cc43)CC2)CC1 (stereo unspecified)	7.94µM*	?	-10.6%
Cc1ccc(-c2nnn(CC(=O)Nc3ccccc3-c3ccccc3)n2)c(-n2cnnn2)c1	25.1µM*	-8.9	-8.5%
Cc1[nH]c2ccccc2c1/C=N/n1cnnc1	10.1%	-28.4	-13.2%
NC(=O)c1nn(-c2cccc(Cl)c2)c(=O)cc1O	2.8%	-100.0*	-7.6%
C/C(=N\Nc1nc2c(s1)CCCC2)c1ccccc1	25.1µM*	11.0	-30.1%
Nc1cc(N2CCCCC2)nc(N)[n+]1OS(=O)(=O)[O-]	-5.7%	.	.
CCOc1cc(S(=O)(=O)NC2CCCCCC2)ccc1F	3.16µM*	26.4	25.1µM*
COc1ccc(CC(=O)Nc2nccs2)cc1OC	14.7%	96.5	-19.7%
CC(C)C[C@@H](NC(=O)[C@@H](O)[C@H](N)Cc1ccccc1)C(=O)O	7.0%	.	-6.2%
COC(=O)C1=C(C)C(c2ccc(OC)cc2)NC(=O)N1 (stereo unspecified)	8.0%	.	.
O=S(=O)(NC12CC3CC(CC(C3)C1)C2)c1ccc(F)cc1	?	?	-9.6%
COc1ccc(-n2c(C)cc(/C=C3/SC(=S)N(C)C3=O)c2C)cc1	1µM*	?	-9.6%
CCOC(=O)CSc1cc(C)nc(NC(C)=O)n1	4.2%	6.8	-2.6%
COc1cccc(-c2[nH]nc3c2C(c2ccsc2)C(C#N)=C(N)O3)c1 (stereo unspecified)	-5.3%	-20.2	?
O=C(Nc1ccn(-c2ccccc2)n1)c1ccc(S(=O)(=O)N2CCCCCC2)cc1	?	-14.5	?
CC1=NN(c2ccc([N+](=O)[O-])cc2)C(=O)/C1=C\N(C)C	?	13.7	-9.4%
c1ccc(-c2nnc3sc(-c4csc5c4CCCC5)nn23)cc1	7.94µM*	2.6	11.2µM*
COC(=O)[C@@H]1C[C@H]1[C@@H](NS(=O)(=O)c1ccc2ccccc2c1)c1ccccc1	3.8%	.	-9.0%
CCOc1ccccc1O[C@@H](c1ccccc1)[C@@H]1CNCCO1	?	.	-3.0%
O=C(/C=C/c1ccc(Cl)cc1)Nc1ccccc1N1CCOCC1	8.9%	35.9	-11.0%
CC(CCc1ccccc1)NC(=O)c1ccc2nc(N3CCOCC3)sc2c1 (stereo unspecified)	-3.3%	.	.
c1ccc(-c2noc(-c3ccco3)n2)nc1	-0.6%	?	2.8%
SMILES	ALDH1A1 block	PNC assembly inh	HPGD block
Cc1cc2cc(CN(C(=O)C3CC3)C3CCCC3)c3nnnn3c2cc1C	0.199µM*	?	-17.6%
COc1ccc(NC(=O)C2CCN(c3nnnn3-c3ccccc3)CC2)cc1	12.6µM*	?	-8.0%
CC(NC(=O)Cc1cccs1)c1ccc2c(c1)OCO2 (stereo unspecified)	2.8%	12.7	?
N#Cc1ccccc1NC(=O)c1ccc(-c2ccccc2Cl)o1	?	28.8	?
CC(C)c1ccccc1OCCNS(C)(=O)=O	5.1%	-21.2	-5.7%
CCOC(=O)c1sc2nc3c(cc2c1N)COC(C)(CC)C3 (stereo unspecified)	?	-11.8	?
COc1cc(C(c2sc3nc(C)nn3c2O)N2CC(C)CC(C)C2)cc(OC)c1OC (stereo unspecified)	14.1µM*	-2.9	-15.2%
CNC(=O)CSc1nnc(-c2cccnc2)n1CCc1ccccc1	9.3%	-14.7	-8.6%
COc1cccc(NC(=O)Cn2c(=O)n(CC3CCCO3)c(=O)c3ccccc32)c1 (stereo unspecified)	?	-16.0	-3.6%
CN(C)c1cccc(C(=O)OCC(=O)NCC2CCCO2)c1 (stereo unspecified)	-5.8%	-0.1	-18.8%
CC(=O)N1CCN(c2ccc(S(=O)(=O)NCCN(C(C)C)C(C)C)cc2[N+](=O)[O-])CC1	11.3%	-104.8*	-4.7%
O=C(CN1C(=O)C2CC=CCC2C1=O)Nc1ccc(S(=O)(=O)N2CCOCC2)cc1 (stereo unspecified)	7.3%	.	.
O=C1c2ccccc2C(=O)N1CCCC(=O)N1CCCc2ccccc21	14.1µM*	?	-7.5%
CCOC(=O)c1cnc(SC)nc1Oc1cccc(NS(=O)(=O)c2ccc(Cl)cc2)c1	0.2%	-100.0*	-12.2%
O=C(NCC1CCCO1)c1cccc(Br)c1 (stereo unspecified)	7.2%	-15.5	25.1µM*
O=C(NCc1ccccc1Cl)c1cnc2n(c1=O)CCS2	14.1µM*	6.1	-24.7%
Cc1oc2cc(O)cc(O)c2c(=O)c1-c1ccc2c(c1)OCCCO2	15.8µM*	7.3	-29.1%
COc1ccc(C)cc1-n1nnnc1SCc1nc2ccccc2s1	11.2µM*	-2.2	-21.6%
C[C@]1(C(=O)O)C=C[C@@H](Cc2ccccc2)N1C(=O)c1ccccc1	11.4%	25.8	-6.9%
Cc1nc(NC(=S)NC(=O)c2cncc(Br)c2)ccc1Br	6.3%	.	.
CCCOc1cc(C)c(S(=O)(=O)N2CCOCC2)cc1C	9.7%	?	-8.6%
COCCn1c(-c2ccccc2)nc2c(c(=O)c3ccccc3n2C)c1=O	-4.2%	38.0	?
N#Cc1c(NC(NC(=O)c2ccco2)C(=O)c2ccccc2)sc2c1CCCC2 (stereo unspecified)	?	43.7	-10.7%
Cc1ccc(S(=O)(=O)N/N=c2\oc3ccccc3cc2C(=O)Nc2cccc(C)c2)cc1	0.159µM*	14.8	-12.5%
COc1ccc(NC(=O)Nc2ccc(F)c(F)c2)c(OC)c1	4.1%	.	.
SMILES	ALDH1A1 block	PNC assembly inh	HPGD block
CCN(CC)CCOC(=O)C1c2ccccc2Oc2ccccc21	-0.5%	-12.4	-6.6%
CCOc1cc(NC(=O)c2cnccn2)c(OCC)cc1NC(=O)c1cccc(F)c1	2.2%	.	.
CCOC(=O)Nc1oc2ccccc2c(=O)c1CN1CCOCC1	-12.5%	?	-19.6%
CC(C)(C)Nc1nc(NC(C)(C)C)nc(-n2ccnc2)n1	-8.8%	19.7	-5.6%
CC(C)(C)N1C(=O)c2ccc(C(=O)NCc3ccco3)cc2C1=O	8.91µM*	-25.4	-14.2%
COc1ccc2c(c1)CCc1c(C(=O)N3CCCc4ccccc43)noc1-2	4.47µM*	-18.4	-22.5%
Cc1c(Br)c([N+](=O)[O-])nn1C(C)C(=O)Nc1ccc2c(c1)OCO2 (stereo unspecified)	?	10.0	-6.0%
Cc1[nH]c2ccccc2c1/C=N/NC(=S)NCc1ccccc1	2.1%	.	.
COc1ccccc1NC(=O)N1CCC(c2nc3ccccc3o2)CC1	2.5%	.	.
CS(=O)(=O)Nc1cccc(-c2ccc3ncnc(NC4CC4)c3c2)c1	6.7%	.	.
CC(Nc1cccnc1)=C(C#N)C#N	-7.0%	.	.
CC1CC2C3CC(F)C4=CC(=O)C=C[C@@]4(C)[C@@]3(F)C(O)C[C@]2(C)[C@]1(O)C(=O)COC(=O)C(C)(C)C (stereo partly specified)	1.4%	.	-7.0%
Cc1nn(CCc2nc(-c3ccco3)cs2)c2[nH]c(=O)cc(C(F)(F)F)c12	2.51µM*	?	?
